Measured values published in ChEMBL document CHEMBL3988442, “University of Dundee, Small-Polar-MMV Screening Library” (2021).
For part of these data: Entries with a potency or affinity are not part of this list.

What was measured:
Parameters in all cases: scale not given: direction of the effect not stated beside the values
[1] = molecular target: Protein translocase subunit SecA (Escherichia coli (strain K12)) (UniProt P10408); test: Assay to Identify E. coli SecA ATPase Inhibitors; format: functional; conditions: 30 µM
[2] = molecular target: T1, Ubiquitin-activating enzyme e1, putative (Leishmania donovani (strain BPK282A1)) (UniProt E9BSI1); test: Leishmania donovani Ubiquitin Activating Enzyme (LdE1); format: functional; conditions: 30 µM
T1 sequence (whole entry): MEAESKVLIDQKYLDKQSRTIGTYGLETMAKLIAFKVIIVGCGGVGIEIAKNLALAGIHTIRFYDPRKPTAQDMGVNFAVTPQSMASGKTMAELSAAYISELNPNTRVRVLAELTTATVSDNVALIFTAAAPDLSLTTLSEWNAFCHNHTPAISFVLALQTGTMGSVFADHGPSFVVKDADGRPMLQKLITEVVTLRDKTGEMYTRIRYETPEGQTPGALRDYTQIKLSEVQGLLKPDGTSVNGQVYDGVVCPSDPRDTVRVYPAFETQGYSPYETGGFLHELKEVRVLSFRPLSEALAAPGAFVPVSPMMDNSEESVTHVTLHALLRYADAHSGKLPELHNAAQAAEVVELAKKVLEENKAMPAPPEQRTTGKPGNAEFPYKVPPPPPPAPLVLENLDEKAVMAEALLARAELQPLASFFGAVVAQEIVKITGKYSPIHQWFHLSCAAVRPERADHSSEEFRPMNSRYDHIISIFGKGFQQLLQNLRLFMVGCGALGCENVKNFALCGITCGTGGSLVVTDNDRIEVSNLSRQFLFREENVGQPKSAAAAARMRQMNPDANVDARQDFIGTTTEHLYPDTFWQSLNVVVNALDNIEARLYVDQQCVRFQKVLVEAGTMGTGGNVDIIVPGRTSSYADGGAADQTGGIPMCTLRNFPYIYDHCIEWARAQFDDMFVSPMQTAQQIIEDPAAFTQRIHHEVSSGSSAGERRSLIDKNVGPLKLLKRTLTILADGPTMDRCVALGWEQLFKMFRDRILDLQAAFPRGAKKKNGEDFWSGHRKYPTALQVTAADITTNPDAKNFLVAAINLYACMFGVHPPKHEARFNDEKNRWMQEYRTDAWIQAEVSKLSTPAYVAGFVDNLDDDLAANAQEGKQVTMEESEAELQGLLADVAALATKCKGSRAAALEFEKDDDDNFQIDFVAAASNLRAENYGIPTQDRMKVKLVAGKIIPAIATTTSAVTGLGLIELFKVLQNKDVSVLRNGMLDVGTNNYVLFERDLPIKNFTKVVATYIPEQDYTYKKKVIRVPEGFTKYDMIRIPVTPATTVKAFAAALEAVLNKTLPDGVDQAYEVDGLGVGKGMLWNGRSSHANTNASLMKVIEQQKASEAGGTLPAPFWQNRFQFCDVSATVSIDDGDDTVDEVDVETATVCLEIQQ

[3] = molecular target: T2, Aspartate--tRNA(Asp/Asn) ligase (Mycobacterium tuberculosis (strain ATCC 25618 / H37Rv)) (UniProt P9WFW3); test: Assay for Asp RNA synthetase-1 from Mycobacterium tuberculosis; format: functional; conditions: 30 µM; also: in the data most compounds retested in dose-response had high values
T2 sequence (whole entry): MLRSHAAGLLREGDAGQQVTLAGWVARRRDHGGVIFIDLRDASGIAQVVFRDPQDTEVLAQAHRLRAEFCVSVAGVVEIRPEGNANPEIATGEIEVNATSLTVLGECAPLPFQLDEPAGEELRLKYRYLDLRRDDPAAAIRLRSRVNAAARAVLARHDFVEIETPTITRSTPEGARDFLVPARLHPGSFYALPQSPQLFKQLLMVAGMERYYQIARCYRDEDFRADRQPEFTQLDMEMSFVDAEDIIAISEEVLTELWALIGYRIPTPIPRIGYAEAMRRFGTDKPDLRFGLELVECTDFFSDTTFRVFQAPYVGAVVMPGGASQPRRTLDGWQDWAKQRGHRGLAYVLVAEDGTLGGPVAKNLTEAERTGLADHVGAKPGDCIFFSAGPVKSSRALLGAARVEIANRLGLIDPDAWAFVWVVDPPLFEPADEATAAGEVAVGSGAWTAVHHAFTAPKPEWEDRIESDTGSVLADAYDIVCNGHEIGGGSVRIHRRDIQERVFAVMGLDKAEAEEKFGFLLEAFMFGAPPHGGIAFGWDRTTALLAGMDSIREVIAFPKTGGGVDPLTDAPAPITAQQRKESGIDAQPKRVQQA

[4] = molecular target: AMP-activated protein kinase, AMPK (Homo sapiens) (UniProt P54646+O43741+P54619+Q9UGJ0+Q9Y478+Q13131+Q9UGI9); test: AMP-dependent Kinase enzyme assay. An in vitro enzyme assay that detects ADP turnover that is directly proportional to AMPK activity. This uses naive AMPK that is activated during the assay with MK-8722; format: functional; conditions: 30 µM
[5] = molecular target: Sialic acid-binding Ig-like lectin 9 (Homo sapiens) (UniProt Q9Y336); test: Hs-Siglec9 ALPHAscreen SOP 20170721; conditions: 10 µM
Trypanosoma cruzi = test: Trypanosoma cruzi phosphomannomutase and mannose-1-phosphate guanylyltransferase assay; format: functional; conditions: 10 µM
[6] = molecular target: T3, Arginase-2, mitochondrial (Homo sapiens) (UniProt P78540); test: in vitro enzyme assay to detect the production of urea directly proportional to the activity of Arginase II; format: functional; conditions: 33.3 µM; also: in the data most compounds retested in dose-response had high values
T3 sequence (whole entry): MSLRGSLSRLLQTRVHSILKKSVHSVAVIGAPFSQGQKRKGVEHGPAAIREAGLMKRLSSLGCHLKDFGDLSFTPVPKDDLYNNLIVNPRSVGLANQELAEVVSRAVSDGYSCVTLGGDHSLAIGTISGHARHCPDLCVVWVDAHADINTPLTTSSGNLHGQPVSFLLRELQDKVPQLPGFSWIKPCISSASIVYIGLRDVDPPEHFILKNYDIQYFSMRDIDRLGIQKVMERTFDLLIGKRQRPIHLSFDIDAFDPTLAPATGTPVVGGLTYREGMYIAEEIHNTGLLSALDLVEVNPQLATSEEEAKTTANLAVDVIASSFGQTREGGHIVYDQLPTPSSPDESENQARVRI

[7] = molecular target: T4, Proteasome subunit beta (Trypanosoma cruzi) (UniProt O96673); test: Trypanosoma cruzi proteasome chymotrypsin-like activity (TcProtChymo) assay.; also: in the data most compounds retested in dose-response had high values; format: functional; conditions: 9.37 µM
T4 sequence (whole entry): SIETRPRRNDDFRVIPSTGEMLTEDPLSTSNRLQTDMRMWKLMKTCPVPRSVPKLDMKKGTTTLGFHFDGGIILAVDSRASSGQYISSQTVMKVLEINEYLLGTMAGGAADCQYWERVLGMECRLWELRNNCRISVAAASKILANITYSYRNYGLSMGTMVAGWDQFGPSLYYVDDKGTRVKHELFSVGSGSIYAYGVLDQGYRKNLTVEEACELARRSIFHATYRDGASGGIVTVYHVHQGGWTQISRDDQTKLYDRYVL

Homo sapiens = organism: Homo sapiens; test: To identify inhibition of the IFN signalling (Jak-Stat) pathway via expression of an eGFP reporter gene under the control of an IFN-stimulated response element (ISRE) containing MxA promoter.; format: functional; conditions: 30 µM
[8] = molecular target: Shiga toxin 2 (Escherichia coli O157:H7) (UniProt P09385+P09386); test: E. coli 0.157:H7 Shiga Toxin SOP - stx2 screening assay; format: functional; conditions: 30 µM
[9] = molecular target: T5, Tyrosyl-tRNA synthetase, putative (Trypanosoma cruzi (strain CL Brener)) (UniProt Q4DSP6); test: Trypanosoma cruzi tyrosyl tRNA synthetase (TcYRS) _High Tyrosine SOP; format: functional; conditions: 30 µM; also: in the data most compounds retested in dose-response had high values
T5 sequence (whole entry): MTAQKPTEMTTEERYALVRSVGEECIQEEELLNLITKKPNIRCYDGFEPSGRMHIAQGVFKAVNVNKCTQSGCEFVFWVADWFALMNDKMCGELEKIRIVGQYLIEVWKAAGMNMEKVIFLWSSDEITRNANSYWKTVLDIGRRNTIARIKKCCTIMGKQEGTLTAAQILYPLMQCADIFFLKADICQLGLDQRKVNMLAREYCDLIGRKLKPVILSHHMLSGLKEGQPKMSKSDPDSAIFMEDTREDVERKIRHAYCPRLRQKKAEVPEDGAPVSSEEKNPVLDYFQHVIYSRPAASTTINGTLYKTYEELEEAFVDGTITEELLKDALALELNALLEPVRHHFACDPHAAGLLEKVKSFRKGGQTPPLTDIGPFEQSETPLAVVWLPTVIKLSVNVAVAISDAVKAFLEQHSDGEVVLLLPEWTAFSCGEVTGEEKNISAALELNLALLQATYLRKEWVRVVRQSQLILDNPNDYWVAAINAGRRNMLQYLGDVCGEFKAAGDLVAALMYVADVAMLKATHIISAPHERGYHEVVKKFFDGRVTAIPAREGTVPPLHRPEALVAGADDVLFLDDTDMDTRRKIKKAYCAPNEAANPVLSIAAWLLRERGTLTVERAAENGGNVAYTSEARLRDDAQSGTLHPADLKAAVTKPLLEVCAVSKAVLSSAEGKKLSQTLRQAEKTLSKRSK

[10] = molecular target: T5, Tyrosyl-tRNA synthetase, putative (Trypanosoma cruzi (strain CL Brener)); test: Trypanosoma cruzi tyrosyl tRNA synthetase (TcYRS) SOP; format: functional; conditions: 30 µM
[11] = molecular target: Chromo domain-containing protein 1 (Saccharomyces cerevisiae (strain ATCC 204508 / S288c) (Baker's yeast)) (UniProt P32657); test: ScCHD-1 Enzyme Inhibition Assay; format: functional; conditions: 30 µM; also: in the data most compounds retested in dose-response had high values
Chain of Chromo domain-containing protein 1 (Saccharomyces cerevisiae (strain ATCC 204508 / S288c) (Baker's yeast)) (P32657 whole entry, the tested form may be a part): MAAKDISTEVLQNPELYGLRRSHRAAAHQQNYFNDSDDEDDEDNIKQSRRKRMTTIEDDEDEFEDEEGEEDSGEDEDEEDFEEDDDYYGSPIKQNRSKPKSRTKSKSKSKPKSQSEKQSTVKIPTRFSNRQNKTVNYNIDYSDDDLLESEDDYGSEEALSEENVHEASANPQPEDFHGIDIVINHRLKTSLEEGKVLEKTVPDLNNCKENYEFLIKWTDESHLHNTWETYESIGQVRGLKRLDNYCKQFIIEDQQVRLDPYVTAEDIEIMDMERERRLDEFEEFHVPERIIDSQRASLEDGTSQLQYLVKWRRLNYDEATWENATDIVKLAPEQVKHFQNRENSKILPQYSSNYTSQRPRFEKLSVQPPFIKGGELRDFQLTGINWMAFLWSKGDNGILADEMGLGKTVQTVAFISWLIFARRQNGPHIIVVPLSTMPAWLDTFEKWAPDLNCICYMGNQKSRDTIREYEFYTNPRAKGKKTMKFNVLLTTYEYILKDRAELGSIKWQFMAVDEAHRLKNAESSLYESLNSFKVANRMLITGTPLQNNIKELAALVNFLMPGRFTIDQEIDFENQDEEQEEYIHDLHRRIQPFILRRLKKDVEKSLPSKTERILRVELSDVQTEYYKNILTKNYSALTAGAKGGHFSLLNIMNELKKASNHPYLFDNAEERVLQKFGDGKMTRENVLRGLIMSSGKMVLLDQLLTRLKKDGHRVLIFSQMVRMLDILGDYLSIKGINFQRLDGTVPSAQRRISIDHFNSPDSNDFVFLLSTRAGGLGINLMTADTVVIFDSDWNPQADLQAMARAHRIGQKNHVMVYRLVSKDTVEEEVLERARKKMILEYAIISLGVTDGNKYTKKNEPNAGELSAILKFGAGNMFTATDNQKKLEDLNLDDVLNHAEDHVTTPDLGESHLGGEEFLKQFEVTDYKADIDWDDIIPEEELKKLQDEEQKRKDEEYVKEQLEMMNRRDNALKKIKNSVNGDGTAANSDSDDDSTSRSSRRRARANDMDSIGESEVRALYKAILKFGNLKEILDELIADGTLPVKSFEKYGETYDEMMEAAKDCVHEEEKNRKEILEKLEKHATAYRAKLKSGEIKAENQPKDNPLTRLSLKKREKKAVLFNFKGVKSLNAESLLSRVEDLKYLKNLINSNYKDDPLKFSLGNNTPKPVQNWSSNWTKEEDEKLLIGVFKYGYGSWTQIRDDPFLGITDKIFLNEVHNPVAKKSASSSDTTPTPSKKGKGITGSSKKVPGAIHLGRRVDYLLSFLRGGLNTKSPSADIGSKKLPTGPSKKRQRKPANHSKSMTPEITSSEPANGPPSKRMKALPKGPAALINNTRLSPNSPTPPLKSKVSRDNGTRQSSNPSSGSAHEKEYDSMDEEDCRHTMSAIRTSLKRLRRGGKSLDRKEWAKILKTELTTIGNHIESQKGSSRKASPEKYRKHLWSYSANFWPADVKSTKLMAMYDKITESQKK

Chain of Sialic acid-binding Ig-like lectin 9 (Homo sapiens) (Q9Y336 whole entry): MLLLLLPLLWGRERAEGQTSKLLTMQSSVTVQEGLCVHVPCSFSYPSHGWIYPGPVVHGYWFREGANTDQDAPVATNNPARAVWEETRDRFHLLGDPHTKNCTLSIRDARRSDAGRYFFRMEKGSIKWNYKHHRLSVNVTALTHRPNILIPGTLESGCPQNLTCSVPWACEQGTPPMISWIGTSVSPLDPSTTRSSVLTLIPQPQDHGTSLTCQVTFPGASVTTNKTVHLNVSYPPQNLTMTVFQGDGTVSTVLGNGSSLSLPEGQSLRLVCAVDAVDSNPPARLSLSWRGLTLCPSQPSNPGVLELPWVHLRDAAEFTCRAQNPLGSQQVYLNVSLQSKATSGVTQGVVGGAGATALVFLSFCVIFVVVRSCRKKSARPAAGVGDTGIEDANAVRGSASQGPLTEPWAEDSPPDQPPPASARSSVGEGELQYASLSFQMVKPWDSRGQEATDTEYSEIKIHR
Chain of Protein translocase subunit SecA (Escherichia coli (strain K12)) (P10408 whole entry): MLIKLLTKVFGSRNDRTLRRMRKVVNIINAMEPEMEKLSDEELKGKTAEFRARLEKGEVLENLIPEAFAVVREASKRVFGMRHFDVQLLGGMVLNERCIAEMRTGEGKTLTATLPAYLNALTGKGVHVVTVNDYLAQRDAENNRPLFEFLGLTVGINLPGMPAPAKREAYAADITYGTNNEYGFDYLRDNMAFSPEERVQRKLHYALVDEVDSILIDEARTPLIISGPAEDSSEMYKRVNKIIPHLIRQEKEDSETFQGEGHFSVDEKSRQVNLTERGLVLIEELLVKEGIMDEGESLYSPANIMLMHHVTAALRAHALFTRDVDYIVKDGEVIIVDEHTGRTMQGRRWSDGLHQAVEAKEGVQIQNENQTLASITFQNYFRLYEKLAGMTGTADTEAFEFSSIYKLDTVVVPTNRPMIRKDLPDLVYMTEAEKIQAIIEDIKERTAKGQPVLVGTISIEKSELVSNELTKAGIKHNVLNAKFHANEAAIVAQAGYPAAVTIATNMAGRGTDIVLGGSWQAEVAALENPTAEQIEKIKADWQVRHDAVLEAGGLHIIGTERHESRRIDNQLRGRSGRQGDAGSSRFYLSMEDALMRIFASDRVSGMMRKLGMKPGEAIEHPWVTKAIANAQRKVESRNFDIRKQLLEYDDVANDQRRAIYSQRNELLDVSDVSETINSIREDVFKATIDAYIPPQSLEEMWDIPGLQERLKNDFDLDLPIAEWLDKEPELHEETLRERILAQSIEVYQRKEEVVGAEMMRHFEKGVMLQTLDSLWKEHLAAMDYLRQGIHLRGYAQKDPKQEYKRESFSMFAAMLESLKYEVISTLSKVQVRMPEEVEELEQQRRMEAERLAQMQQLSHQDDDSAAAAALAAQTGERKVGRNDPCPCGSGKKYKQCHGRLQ

SMILES	Percent Effect [1]	Percent Effect [2]	Percent Effect [3]	Percent Effect [4]	Percent Effect [5]	Percent Effect (Trypanosoma cruzi)	Percent Effect [6]	Percent Effect [7]	Percent Effect (Homo sapiens)	Percent Effect [8]	Percent Effect [9]	Percent Effect [10]	Percent Effect [11]
c1ccc(CN2CC[C@H]3CO[C@H](CNc4ncccn4)[C@H]3C2)nc1	-2.49%	8%	-3.84%	2.38%	4.32%	-0.772%	-54.3%	9.74%	-5.93%	3.55%	2.08%	12.5%	-8.55%
CN1C(=O)C2(CCN(CCO)C2)c2ccccc21 (stereo not given)	-3.9%	10.8%	-3.9%	5.24%	-5.82%	-4.01%	0.319%	24.9%	-2.44%	-6.34%	1.08%	12.8%	-1.83%
CCc1nc(CNC(C)Cn2cccn2)cs1 (stereo not given)	-1.58%	13.5%	5.32%	-19.1%	12.1%	2.36%	-12%	9.73%	14.4%	9.22%	12.3%	30.9%	-13.1%
COCCO[C@@H]1C[C@H]2CN(C(=O)c3ccc(C)nc3)CCN2C1	0.459%	10.7%	6.84%	-2.91%	3.06%	-3.86%	-51.4%	8.89%	-12.5%	-18.6%	4.17%	15%	-6.6%
Cc1noc(C)c1CN1CC[C@@H]2O[C@@H](COCC(C)C)CC[C@@H]21	-2.23%	0%	-1.08%	1.3%	5.58%	-1.16%	-49.3%	2.22%	8.8%	2.31%	2.08%	2.5%	1.48%
CN(C)c1nccc(N2CCO[C@H]3CN(Cc4ccsc4)C[C@H]32)n1	-0.682%	8.22%	-1.5%	2.33%	8.35%	1.59%	-0.399%	19.9%	2.38%	-97.8%	8.33%	13.6%	-5.92%
CC(C)N1CCC2(CCN(C(=O)c3cccnc3)CC2)C1	1.13%	10.8%	1.7%	4.26%	-12.5%	-9.68%	8.6%	20.9%	-1.74%	-5.59%	-24.9%	10.3%	-2.2%
CC(C)N1CCc2c(CN(C)Cc3ccco3)cncc2C1	-2.76%	0%	-1.51%	0.165%	16.7%	-3.86%	-22.8%	0.171%	-0.596%	-0.895%	4.17%	-7.5%	-4.61%
O=C(c1cc(-n2cccc2)ccc1Cl)N1CCC2(CC1)OCCO2	-3.83%	7.89%	3.38%	15.4%	-3.27%	-0.876%	-8.28%	15.8%	1.48%	8.93%	2.13%	10.4%	-2.85%
c1ccc(CN2C[C@@H]3CCCO[C@@H]3[C@H](Nc3ccccn3)C2)nc1	-6.38%	5.41%	3.79%	-2.17%	3.76%	0.88%	3.23%	8.15%	-12.7%	8.28%	6.45%	16.1%	-2.77%
Cc1cc(CN2C[C@@H]3COC[C@]3(CN(C)C)C2)no1	-1.63%	-2.7%	-2.03%	7.75%	3.28%	-3.42%	1.59%	26.4%	-4.54%	-2.49%	3.24%	2.56%	-2.67%
Cc1oc(-c2ccco2)nc1CC(=O)N1CCN(C2CCC2)CC1	-7.4%	7.79%	-0.115%	-1.25%	1.16%	1.08%	4%	12.8%	2.52%	24.8%	0%	7.06%	-19%
Cc1cc(CN2C[C@@H]3COC[C@]3(CNC(=O)c3ccno3)C2)no1	-5.72%	2.7%	6.65%	2.65%	4.53%	0.293%	8.6%	13.1%	-16.8%	-2.33%	3.24%	5.13%	1.22%
O=C1OCCC1N1CCN(C(=O)Cc2c[nH]c3ccccc23)CC1 (stereo not given)	-0.412%	18.9%	6.13%	-14.5%	-1.41%	3.49%	-9.62%	15.7%	9.19%	15.5%	12.3%	23.5%	-11.1%
CC(=O)N1CCOCC2(CN(Cc3ccccn3)CCO2)C1 (stereo not given)	-4.37%	-2.67%	0.233%	-1.22%	-2.37%	4.25%	2.33%	9.74%	-30.1%	-6.22%	2.08%	2.5%	-3.93%
